Records with an inconclusive call do not appear. Entries that show only a call come without a potency. The source holds several records for some structures; these can differ, active in one and inactive in another. Active and inactive are the calls of the source. Unless noted, calls follow the shape of the dose curve; as a rule, active = well fitted curve in the direction sought with a large enough effect; inconclusive = small, poorly fitted or top-dose-only effect, or another doubt; inactive = no such curve, though single readings can be large; an effect the other way counts as inactive or inconclusive.
Assays:
[1] = qHTS for Inhibitors of Plasmodium falciparum (DD2) proliferation (AID 504314);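 also: parasite DNA measured by SYBR Green fluorescence after red cell lysis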
Method in brief: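 Parasite proliferation measured as SYBR Green signal from Plasmodium DNA, mature erythrocytes lacking DNA. 72 h incubation, 37C; activity scaled between vehicle and 0.29 uM artemisinin, with correction from vehicle-only plates.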

[2] = qHTS for Inhibitors of Plasmodium falciparum (GB4) proliferation (AID 504315); also: nearly all actives have a fitted effect of over 50% in size; also: potency is read from the fitted curve at half-maximal effect
Method in brief: (§1)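 Parasite growth measured as SYBR Green DNA fluorescence (ex 485, em 535 nm) after overnight lysis following 72 h culture at 37 °C, 0.3% parasitemia, 2.5% hematocrit. Values normalized against DMSO and 0.29 uM artemisinin controls, with plate-stack correction.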

[3] = qHTS for Inhibitors of Plasmodium falciparum (CP250) proliferation (AID 504320)
Method in brief: as §1

[4] = target: Atrial natriuretic peptide receptor 1 (Homo sapiens) (UniProt P16066); experiment: Natriuretic polypeptide receptor (hNpr1) antagonism - Pilot CMLD screen (AID 1347052; calls by dose curve;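 also: cGMP level read as GloSensor luciferase luminescence after agonist stimulation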; also: potency is read from the fitted curve at half-maximal effect)
Atrial natriuretic peptide receptor 1 (Homo sapiens), sequence (P16066 whole entry, looked up): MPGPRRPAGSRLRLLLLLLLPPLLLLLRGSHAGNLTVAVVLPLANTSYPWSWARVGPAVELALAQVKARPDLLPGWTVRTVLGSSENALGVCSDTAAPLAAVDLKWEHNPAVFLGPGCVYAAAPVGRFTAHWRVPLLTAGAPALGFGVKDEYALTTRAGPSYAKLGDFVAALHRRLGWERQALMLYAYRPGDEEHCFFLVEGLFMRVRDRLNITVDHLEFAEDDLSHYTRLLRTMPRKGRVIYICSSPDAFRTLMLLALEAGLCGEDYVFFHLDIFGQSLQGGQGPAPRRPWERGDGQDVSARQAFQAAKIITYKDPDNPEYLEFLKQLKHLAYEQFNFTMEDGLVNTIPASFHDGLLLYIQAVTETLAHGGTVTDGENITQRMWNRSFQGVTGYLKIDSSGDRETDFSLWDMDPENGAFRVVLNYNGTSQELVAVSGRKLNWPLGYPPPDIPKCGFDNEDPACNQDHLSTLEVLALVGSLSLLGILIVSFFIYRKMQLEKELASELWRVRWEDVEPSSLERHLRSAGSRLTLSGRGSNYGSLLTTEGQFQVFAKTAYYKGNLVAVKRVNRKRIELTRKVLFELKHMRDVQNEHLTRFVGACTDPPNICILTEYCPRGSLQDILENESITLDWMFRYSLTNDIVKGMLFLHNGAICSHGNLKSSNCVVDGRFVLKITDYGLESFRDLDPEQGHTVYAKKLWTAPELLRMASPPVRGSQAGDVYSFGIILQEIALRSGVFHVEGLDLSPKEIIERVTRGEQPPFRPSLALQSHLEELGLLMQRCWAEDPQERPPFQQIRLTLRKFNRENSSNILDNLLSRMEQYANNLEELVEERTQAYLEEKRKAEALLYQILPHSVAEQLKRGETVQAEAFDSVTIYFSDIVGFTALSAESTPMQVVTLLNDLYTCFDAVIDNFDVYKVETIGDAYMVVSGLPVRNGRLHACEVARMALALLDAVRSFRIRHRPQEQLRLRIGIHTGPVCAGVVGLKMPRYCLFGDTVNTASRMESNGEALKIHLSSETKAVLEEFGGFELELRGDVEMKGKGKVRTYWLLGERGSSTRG

SMILES | Potency [1] | Potency [2] | Potency [3] | Potency [4] | activity, negative = inhibition [1]
C[C@@H]1CC2CCCC2[C@]2(O1)C(=O)Nc1ccccc12 (some centres undefined) | inactive | inactive | inactive | inactive | –
C[C@H]1Cc2c(COc3ccccc3)nc3c(c2CO1)CN(S(=O)(=O)c1ccc2c(c1)OCCN2C)CC3 | – | inactive | inactive | inactive | -3.65% [at 1.12 µM] (inactive)
COc1cccc([C@H]2Oc3ccc(OC)cc3C(=NOCC[C@@H]3C=C[C@H](OC(C)=O)[C@@H](COC(C)=O)O3)[C@H]2O)c1 | inactive | inactive | inactive | inactive | –
CC1(OC(=O)CCc2ccccc2)C(=O)C=C2C=C(c3ccc(C#N)cc3)N(CC3CC3)C=C2C1=O (centres undefined) | – | inactive | inactive | inactive | -3.92% [at 1.12 µM] (inactive)
C#CCCCON=C1C[C@@H](O)[C@H](O)[C@H]2[C@@H]3C(=O)N(Cc4ccc5c(c4)OCO5)C(=O)[C@@H]3CC[C@H]12 | inactive | inactive | inactive | inactive | –
COC(=O)CCC(=O)OC1(C)C(=O)C=C2C=C(C3CC3)N(c3ccc(CO)cc3)C=C2C1=O (centres undefined) | – | inactive | inactive | inactive | -5.46% [at 1.12 µM] (inactive)
C=CC1=C2C=C(C3CC3)N(c3ccc(OC)cc3)C=C2C(=O)C(C)(OC(=O)c2ccco2)C1=O (centres undefined) | – | inactive | inactive | inactive | 0.839% [at 1.12 µM] (inactive)
CCN1C(=NCC(C)C)N[C@@H](CCc2ccccc2)[C@H](C(=O)OC)[C@H]1C | inactive | inactive | inactive | inactive | –
COC(=O)C(C(=O)OC)C1c2ccccc2C=C(C2CC2)N1C(=O)OC (centres undefined) | inactive | inactive | inactive | 531 nM (active) and inactive | –
CC(CCN1CCCc2nc(C)c(C)cc21)=NOC[C@@H](O)[C@H]1O[C@@H]2OC(C)(C)O[C@H]2[C@@H]1O | inactive | inactive | inactive | inactive | –
C=C(C(C)=O)C(O)c1ccccc1 (centres undefined) | inactive | inactive | inactive | inactive | –
CC=CC(=O)C[C@H]1CC[C@@H](C)[C@@H](CCO)O1 | inactive | inactive | inactive | inactive | –
C=CCOC(=O)C1(C(NC(=O)OC)c2ccccc2)C(=O)Cc2ccccc21 (centres undefined) | inactive | inactive | inactive | inactive | –
COC1=CC2C(=O)C(C1=O)[C@H](c1ccccc1)[C@H]2C (some centres undefined) | inactive | inactive | inactive | inactive | –
CC(CCN1CCCCc2nc(C)c(C)cc21)=NO[C@H](C)c1cn([C@H](CO)Cc2ccccc2)nn1 | inactive | inactive | inactive | inactive | –
C=CC1=C2C=C(C3CC3)N(C3CCCCC3)C=C2C(=O)C(C)(OC(=O)c2ccco2)C1=O (centres undefined) | – | inactive | inactive | inactive | 1.92% [at 1.12 µM] (inactive)
CC(CCN1CCCc2nc(C)c(C)cc21)=NO[C@@H](C)c1cc(-c2c(C)cc(C)cc2C)no1 | inactive | inactive | inactive | inactive | –
CCCCCC1=CC2=C(C(=O)OC)C(c3ccccc3)NC(=O)N2CC1 (centres undefined) | inactive | inactive | inactive | inactive | –
CCCCCCCc1cc2ccccc2c2c(C=O)c(CCCC)c(C(=O)OC)n12 | inactive | inactive | inactive | inactive | –
C[C@H](NC(=O)N1CCc2nc(-c3ccccc3)c3c(c2C1)CO[C@@H](C)C3)c1ccccc1 | – | inactive | inactive | inactive | 3.91% [at 1.12 µM] (inactive)
COC(=O)CC1c2ccccc2C(Cc2ccc3c(c2)OCO3)=C(C)N1C(=O)OC (centres undefined) | inactive | inactive | inactive | inactive | –
COC1=C[C@H](C(=O)NC2CCN(Cc3ccccc3)CC2)[C@@]2(C)Cc3ccccc3[C@@H]2CC1=O | inactive | inactive | inactive | inactive | –
CCCCc1cc2c(cn1)=C(OC(=O)CCC(=O)OC)C(C)(OC(=O)CC)C(=O)C=2 (centres undefined) | – | 1.69 µM (active) | inactive | inactive | -0.996% [at 1.12 µM] (inactive)
CC(C)=CCCC(C)=CCON=C1C[C@@H](O)[C@@H](O)[C@@H]2[C@H]3C(=O)N(Cc4ccc5c(c4)OCO5)C(=O)[C@@H]3CC[C@H]12 | inactive | inactive | inactive | inactive | –
COC(=O)C1=C(C(=O)OC)[C@@H]2N(C)c3ccccc3[C@@]23CCC(=O)N(Cc2cc(OC)c(OC)c(OC)c2)C3=N1 | inactive | inactive | inactive | inactive | –
C[C@@H]1CC[C@H]2C(=O)N(Cc3cccc([N+](=O)[O-])c3)C[C@@H](O)CN2[C@@H]1c1ccc(Br)cc1 | inactive | inactive | inactive | inactive | –

Reference: PubChem BioAssay (NCATS)
